This passage reports outcome results from PubChem BioAssay (EPA / NIEHS).

Molecules are shown by their SMILES. Records with an inconclusive call do not appear. Activity calls are given as the source filed them. How the source made its calls: active means hit-call score of the fitted dose curve at least 0.9, where 1 is the maximum; inconclusive means response in the unintended direction; inactive means score below 0.9.

Read-out in this experiment: xenobiotic metabolism (CYP2C9), CYP2C9 (gene 1559)
Put plainly: CLD_CYP2C9_6hr: CellzDirect (CLD) Gene Expression Assay for xenobiotic metabolism (CYP2C9) at 6 hours (AID 2283664). How it is done:
CLD_6hr is a cell-based, multiplexed-readout assay that uses hepatocyte, a human liver primary cell, with measurements taken at 6 hours after chemical dosing in a 96-well plate.CLD_CYP2C9_6hr is one of 16 assay component(s) measured or calculated from the CLD_6hr assay. It is designed to make measurements of mRNA induction, a form of inducible reporter, as detected with chemiluminescence signals by Quantitative Nuclease Protection Assay (qNPA) technology.Data from the assay component CLD_CYP2C9_6hr was analyzed at the endpoint, CLD_CYP2C9_6hr, in the positive analysis fitting direction relative to DMSO as the negative control and baseline of activity. Using a type of inducible reporter, gain-of-signal activity can be used to understand changes in the reporter gene as they relate to the gene CYP2C9. Furthermore, this assay endpoint can be referred to as a primary readout. To generalize the intended target to other relatable targets, this assay endpoint is annotated to the cyp intended target family, where subfamily is xenobiotic metabolism.
Human hepatocyte cultures were treated daily for two consecutive days with fresh dosing solutions containing appropriate concentrations of the 320 ToxCast chemicals (chemical identities were blinded to CellzDirect and other ToxCast collaborators), vehicle control (0.2% DMSO), and positive control inducers as summarized in Table 1. Due to the large number of treatment groups and chemicals examined, the ToxCast chemicals were divided into two groups (spanning two independent cultures of hepatocytes from separate donor preparations (Hu778: ToxCast plates 1 and 2; Hu776: ToxCast plates 3 and 4). Each preparation of human hepatocyte cultures was treated with respective vehicle control, medium only control, set of six positive controls/reference chemicals for the five hepatic receptor pathways, and a subset of eight of the ToxCast chemicals (indoxacarb, pyrithiobac-sodium, norflurazon, cyhalofop-butyl, methomyl, thiram, acetochlor, and propiconazole). These replicate data, coupled with internal replicates designed within the blinded ToxCast chemical library, provided additional data to evaluate interindividual differences between hepatocyte preparations and their potential impact on chemical profiles.Cell morphology and integrity were evaluated using phase-contrast microscopy as an indicator of hepatocyte cell health (Tyson & Green, 1987). Cultures for each treatment group (i.e., media, vehicle [0.2% DMSO], positive control inducers [multiple concentrations], and the ToxCast chemicals [multiple concentrations]) were observed and cell morphology was assessed relative to vehicle control cultures at each harvest time point (0, 6, 24, or 48 h). […] Images were evaluated at the conclusion of the study to assess changes in cell integrity and account for the effects of chemical exposure on uncharacteristic changes in concentration-dependent gene expression profiles. The results from these determinations of apparent cytotoxicity were annotated (yes/no) alongside the corresponding qNPA data for reference.At the conclusion of each treatment period, hepatocyte cultures (96-well) were washed with 1 volume of HBSS, lysed by addition of 25 ul ArrayPlate lysis buffer (HTG, Tucson, AZ), and 70 ul/well of Denaturation Oil, denatured by incubation at 95C for 10 min, and frozen at approximately -70C until analysis by nuclease protection assay (qNPA) (Roberts et al., 2007). For qNPA analysis, cell lysates were thawed at 50C for approximately 30 min, qNPA probes were added, and samples were incubated at 95C for 10 min to begin the detection process by denaturing the target RNA, dissociating the duplexes and secondary structure hybridization. At the conclusion of the hybridization period, S1 nuclease reagent was added to each sample to digest all nonprotected nucleotides at 50C for 60-90 min. […]
For the compound `O=c1ccc(=O)[nH][nH]1`, the compound was called inactive. The same measure for `CCOP(=S)(OCC)OC(Cl)C(Cl)(Cl)Cl` (stereo not drawn): “inactive”; for `CN1COCN(Cc2cnc(Cl)s2)C1=N[N+](=O)[O-]`: “inactive”.

In the case of `CSc1nc(NC(C)C)nc(NC(C)C)n1`, the call was inactive. The same measure for `CCc1cccc(CC)c1N(COC)C(=O)CCl`: “inactive”; for `CON=C(C(=O)OC)c1ccccc1CON=C(C)c1cccc(C(F)(F)F)c1`: “inactive”; for `Nc1nc(N)nc(NC2CC2)n1`: “inactive”.

Consider `N#CSCSC#N`, for which the result was inactive. For `CCOP(=O)(OCC)Oc1cc(C)nc(C(C)C)n1`, the outcome was inactive.

Consider `Nc1c(Cl)cc([N+](=O)[O-])cc1Cl`, for which the call was inactive. As for `CCNc1nc(Cl)nc(NC(C)(C)C#N)n1`, the compound was called inactive. For the compound `CSC1=N[C@@](C)(c2ccccc2)C(=O)N1Nc1ccccc1`, the outcome was inactive. With `COc1cc(OC)nc(Sc2cccc(Cl)c2C(=O)O)n1`, the call was inactive. With `CC[C@H](C)[C@H]1O[C@]2(C=C[C@@H]1C)C[C@@H]1C[C@@H](C/C=C(\C)[C@@H](O[C@H]3C[C@H](OC)[C@@H](O[C@H]4C[C@H](OC)[C@@H](NC)[C@H](C)O4)[C@H](C)O3)[C@@H](C)/C=C/C=C3\CO[C@@H]4[C@H](O)C(C)=C[C@@H](C(=O)O1)[C@]34O)O2`, the outcome was inactive. For `COP(=O)(OC)SCn1c(=O)oc2cc(Cl)cnc21` the value was “inactive”; for `CC(C1CC1)C(O)(Cn1cncn1)c1ccc(Cl)cc1` (stereo not drawn), “inactive”. For `CC(C)=CC1C(C(=O)OCN2C(=O)C3=C(CCCC3)C2=O)C1(C)C` (stereo not drawn) the value was “inactive”; for `CNC(=O)ON=C(SC)C(=O)N(C)C`, “inactive”. For `CC(C)N(C(=O)SCC(Cl)=C(Cl)Cl)C(C)C` the value was “inactive”; for `CCCSP(=O)(OCC)SCCC`, “inactive”; for `Cc1ccn2nc(S(=O)(=O)Nc3c(F)cccc3F)nc2n1`, “inactive”.

For the compound `CCC(CC)Nc1c([N+](=O)[O-])cc(C)c(C)c1[N+](=O)[O-]`, the compound was called inactive. For `CCOC(=O)COc1cc(-c2nn(C)c(OC(F)F)c2Cl)c(F)cc1Cl` the value was “inactive”; for `CCOP(=S)(OCC)Oc1ccc2c(C)c(Cl)c(=O)oc2c1`, “inactive”. For `O=[N+]([O-])c1cc(C(F)(F)F)c(Cl)c([N+](=O)[O-])c1Nc1ncc(C(F)(F)F)cc1Cl` the value was “inactive”; for `C=C(C)[C@H]1Cc2c(ccc3c2O[C@@H]2COc4cc(OC)c(OC)cc4[C@@H]2C3=O)O1`, “inactive”. The same measure for `CCCCOC(=O)c1ccccc1C(=O)O`: “inactive”; for `CC(=NC#N)N(C)Cc1ccc(Cl)nc1`: “inactive”. Turning to `CSc1nnc(C(C)(C)C)c(=O)n1N`, the outcome was inactive. For `CCCCSP(=O)(SCCCC)SCCCC` the value was “inactive”.

As to `COc1cccc(C(=O)NN(C(=O)c2cc(C)cc(C)c2)C(C)(C)C)c1C`, the result was inactive. Take `COP(=O)(NC(C)=O)SC` (stereo not drawn): the result was inactive. `O=C(O)c1cc(Oc2ccc(C(F)(F)F)cc2Cl)ccc1[N+](=O)[O-]`: the outcome was inactive.
